The values below come from the supplement of paper PMC9135407.

Several values for one entry are separate records, joined by “and”; a condition that tells them apart may be missing. Equal values may be shown once. Where a name gives a salt, the structure may show the parent alone. Hit rate of the full screen: of about 5,800 compounds, about 620 (11%) showed activity. What follows is part of a selection rich in actives, with near analogues and random picks from the rest. A number with no mark means an inactive call.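 Rule for the calls: active = score above a cut-off or among the top three wells of a plate; in these data no inactive exceeds 0.85.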

The test concerns primary human hepatic stellate cells (donor 1). Kind of test: scaled lipid accumulation score (0 = DMSO-like, 1 = nortriptyline-like); higher = stronger HSC inactivation (lipid re-accumulation), active = hit call of the paper. As to conditions: 48 h.
Where [1] appears, read: library stock concentration: 3.33 mM.
Setting [2] is: library stock concentration: 10 mM.
The mark [3] stands for this setting: library stock concentration: 1 mM.
Where [4] appears, read: library stock concentration: 6.9 mM.

For `O=C1C=CC[C@@H]2[C@H]3CCCN4CCC[C@@H](CN12)[C@@H]34` [Sophocarpine], the “scaled lipid accumulation score” value by setting is: under setting [1], ≤ 0; under setting [2], ≤ 0.
For `CCCCC/C=C\C/C=C\C/C=C\C/C=C\CCCC(=O)NCCOP(=O)(O)O` [Arachidonoyl Ethanolamide Phosphate], the “scaled lipid accumulation score” value under setting [3] was ≤ 0.
On to `C/C(=C\c1csc(C)n1)[C@@H]1C[C@@H]2O[C@]2(C)CCC[C@H](C)[C@H](O)[C@@H](C)C(=O)C(C)(C)[C@@H](O)CC(=O)O1` [Epothilone B (EPO906, Patupilone)], for which the “scaled lipid accumulation score” value runs as follows: under setting [1], ≤ 0; under setting [2], ≤ 0.
On to `CCCCC/C=C\C/C=C\C/C=C\C/C=C\CCCC(N)=O` [Arachidonamide], for which the “scaled lipid accumulation score” value under setting [3] was ≤ -0.021.
Still for that read-out and setting: to `CCCCC/C=C\C/C=C\C/C=C\C/C=C\CCCC(N)=O` [Arachidonoyl amide] belongs ≤ 0.
As to `CN1[C@@H]2CC[C@H]1C[C@@H](OC(c1ccccc1)c1ccccc1N)C2` (stereo partly specified) [Aminobenztropine], the “scaled lipid accumulation score” value under setting [2] is 0.656.
With `CN1[C@H]2C[C@H](OC(=O)[C@H](CO)c3ccccc3)C[C@@H]1[C@@H](O)C2`, the “scaled lipid accumulation score” value under setting [2] is ≤ 0.
Take `CN1C2CCC1CC(OC(c1ccccc1)c1ccc(Cl)cc1)C2.Cl` (stereo unspecified): the “scaled lipid accumulation score” value under setting [2] was 1.07 (active).
As for `COc1cc(C(=O)OC2CC3CCC(C2)N3C)ccc1O` (stereo unspecified) [Fillalbin], the “scaled lipid accumulation score” value is ≤ 0.
`CN1[C@@H]2CC[C@H]1C[C@@H](OC1c3ccccc3CCc3ccccc31)C2` [Deptropine citrate]: the “scaled lipid accumulation score” value is 0.266.
Turning to `CN1[C@H]2C[C@H](OC(=O)[C@H](CO)c3ccccc3)C[C@@H]1[C@@H](O)C2` [Anisodamine], the “scaled lipid accumulation score” value under setting [2] was 0.076.
Regarding `CN1C2CCC1CC(OC(c1ccc(F)cc1)c1ccc(F)cc1)C2.Cl` (stereo unspecified), the “scaled lipid accumulation score” value under setting [2] was 1.29 (active).
In the case of `CC(C)(C)OC(=O)NC1[C@H]2CNC[C@@H]12` (stereo partly specified), the “scaled lipid accumulation score” value under setting [2] is ≤ -0.033.
On to `CCCCCCCCCCCCCCCCSP(=O)([O-])OCC[N+](C)(C)C` [thio-Miltefosine], for which the “scaled lipid accumulation score” value under setting [3] is ≤ 0.
On to `CCCCC/C=C\C/C=C\C/C=C\C/C=C\CCCC(=O)NCc1ccoc1`, for which the “scaled lipid accumulation score” value under setting [3] is ≤ 0.
On to `CCCCC(C#N)(Cn1cncn1)c1ccc(Cl)cc1` (stereo unspecified) [Myclobutanil], for which the “scaled lipid accumulation score” value under setting [4] was ≤ 0.
As to `[O-][n+]1ccccc1[S-].[O-][n+]1ccccc1[S-].[Zn+2]` [Pyrithione zinc], the “scaled lipid accumulation score” value is, setting by setting: (library stock concentration: 6.3 mM) 0.435; under setting [2], 0.127.
For the compound `c1cncc([C@@H]2CCCCN2)c1` [Anabasine], the “scaled lipid accumulation score” value was ≤ 0.
On to `Fc1cc(F)c2c(c1)[C@H]1C=CC[C@@H]1C(c1cccnc1)N2` (stereo partly specified) [Golgicide A], for which the “scaled lipid accumulation score” value reads like this: under setting [1], 0.872 (active); under setting [2], 1.03 (active).
Regarding `c1cncc([C@@H]2CCCN2)c1` [Nornicotine], the “scaled lipid accumulation score” value under setting [2] was ≤ 0.
`C[C@H](CCC(=O)O)C[C@H](C)C[C@H](C)C(=O)/C=C(\O)[C@H](C)C[C@H](C)C/C=C/[C@@H](C)[C@@H](O)[C@@H](C)[C@@H](O)C[C@@H]1CC[C@@](C)([C@H]2CC[C@@](C)([C@@H](C)O)O2)O1` [Ionomycin]: under “library stock concentration: 7.1 mM”, the “scaled lipid accumulation score” value was 0.48.
As to `O=C1CN=C(c2ccccc2)c2cc([N+](=O)[O-])ccc2N1` [Nitrazepam], the “scaled lipid accumulation score” value under setting [2] was ≤ 0.
For the compound `COc1ccc(CNC(=O)/C=C/c2ccc3[nH]cc(CCN(C)C)c3c2)cc1` [listing 1 of 2 here], under setting [2], the “scaled lipid accumulation score” value was 1.03 (active).
On to `COc1ccc2[nH]cc(CCN)c2c1` [O-Methylserotonin hydrochloride], for which the “scaled lipid accumulation score” value under setting [2] is ≤ -0.055.
Still for that read-out and setting: as for `COc1ccc2[nH]cc(CCN)c2c1` [5-Methoxytryptamine], the figure is ≤ 0; as for `COc1ccc(CNC(=O)/C=C/c2ccc3[nH]cc(CCN(C)C)c3c2)cc1` [listing 2 of 2 here], 0.736.
`O[C@H]1[C@H](O)[C@@H](O)CN2CC[C@H](O)[C@H]12` [Castanospermine]: the “scaled lipid accumulation score” value was ≤ 0 under setting [2] and 0.125 (library stock concentration: 26.4 mM).
For `CCCCCC=CCC=CCC=CCC=CCCCC(=O)NCC(O)CC(=O)O` (stereo unspecified) [N-Arachidonoyl-3-hydroxy-.gamma.-Aminobutyric Acid], the “scaled lipid accumulation score” value under setting [3] is ≤ 0.
Regarding `CC[C@H]1CN2CC[C@H]1C[C@H]2[C@H](O)c1ccnc2ccc(OC)cc12` [Hydroquinine hydrobromide hydrate], the “scaled lipid accumulation score” value was ≤ 0.
Regarding `CCCC[C@H]1C(=O)O[C@H](C)[C@H](NC(=O)c2cccc(NC=O)c2OC)C(=O)O[C@@H](C)[C@@H]1OC(=O)CC(C)C` [2-methoxyantimycin A3], under “library stock concentration: 9.4 mM”, the “scaled lipid accumulation score” value is 0.292.
Take `CC(C)(C)c1cc(C=C(C#N)C#N)cc(C(C)(C)C)c1O` [Tyrphostin 9] [listing 1 of 2 here]: the “scaled lipid accumulation score” value under setting [2] was 1.27 (active).
On to `CC(C)(C)c1cc(C=C(C#N)C#N)cc(C(C)(C)C)c1O` [Tyrphostin 9] [listing 2 of 2 here], for which the “scaled lipid accumulation score” value is 0.175 under setting [1] and 0.752 (library stock concentration: 17.7 mM).
For the compound `CC(C)(C)c1cc(C=C(C#N)C#N)cc(Br)c1O`, the “scaled lipid accumulation score” value is, setting by setting: under setting [1], ≤ 0; under setting [2], ≤ 0.
Take `CC(C)(C)c1cc(C=C(C#N)C#N)cc(C(C)(C)C)c1O` [Tyrphostin A9]: the “scaled lipid accumulation score” value under setting [2] was 0.728.
Take `C[C@]12CC[C@H]3[C@@H](CCC4=CC(=O)CC[C@@]43C)[C@@H]1CC[C@@H]2O` [Testosterone]: the “scaled lipid accumulation score” value runs as follows: under setting [4], 0.032; under setting [2], 0.108 and 0.479.
For `Oc1cc2c(cc1O)[C@H]1c3ccccc3CN[C@@H]1CC2` (racemic) [Dihydrexidine hydrochloride], the “scaled lipid accumulation score” value under setting [2] is 0.823.
In the case of `CCCC[N+]1(C)[C@@H]2C[C@@H](OC(=O)[C@H](CO)c3ccccc3)C[C@H]1[C@@H]1O[C@@H]12` (single isomer, unassigned; (-)) [(-)-Scopolamine,n-Butyl-, bromide], the “scaled lipid accumulation score” value under setting [2] was ≤ 0.
In the case of `CCCCCCCCCOc1ccc2[nH]cc(CCN)c2c1` [5-Nonyloxytryptamine], where the note is “library stock concentration: 9.9 mM”, the “scaled lipid accumulation score” value is 0.5.
Consider `CC(N)Cc1c[nH]c2ccc(O)cc12` (stereo not drawn) [alpha-Methyl-5-hydroxytryptamine maleate], for which the “scaled lipid accumulation score” value under setting [2] was ≤ -0.055.
In the case of `CNCCc1c[nH]c2ccc(O)cc12` [N-omega-Methyl-5-hydroxytryptamine oxalate salt], under setting [2], the “scaled lipid accumulation score” value was ≤ -0.055.
In the case of `CC(N)Cc1c[nH]c2ccc(O)cc12` (stereo unspecified), the “scaled lipid accumulation score” value under setting [2] was ≤ 0.
With `CC(N)Cc1c[nH]c2ccc(OCc3cccs3)cc12.Cl` (stereo unspecified), the “scaled lipid accumulation score” value under setting [2] is 1.18 (active).
Take `CC(N)Cc1c[nH]c2ccc(OCc3cccs3)cc12` (stereo unspecified): under setting [3], the “scaled lipid accumulation score” value was 0.315.
In the case of `CC(N)Cc1c[nH]c2ccc(OCc3cccs3)cc12.Cl` (stereo unspecified) [BW 723C86 hydrochloride], the “scaled lipid accumulation score” value under setting [2] is 1.3 (active).
For `CN1CCC2=C[C@H](O)[C@H]3OC(=O)c4cc5c(cc4[C@H]3[C@@H]21)OCO5` [Hippeastrine hydrobromide], the “scaled lipid accumulation score” value was ≤ 0.
As for `O=S(=O)(c1c(O)c(Cl)cc(Cl)c1Cl)c1c(O)c(Cl)cc(Cl)c1Cl` [p38 MAP Kinase Inhibitor IV], under setting [1], the “scaled lipid accumulation score” value is ≤ 0.
Take `CCCCC/C=C\C/C=C\C/C=C\C/C=C\CCCC(=O)NCCS(=O)(=O)O` [N-Arachidonoyl Taurine]: the “scaled lipid accumulation score” value under setting [3] was 0.01.
In the case of `O=C1C2CCN(CC2)C1(CO)CO` [listing 1 of 2 here], under “library stock concentration: 27 mM”, the “scaled lipid accumulation score” value was 0.911 (active).
`O=C1C2CCN(CC2)C1(CO)CO` [listing 2 of 2 here]: the “scaled lipid accumulation score” value under setting [3] was ≤ 0 and the “scaled lipid accumulation score” value under setting [2] is 0.045.
Consider `CC(=O)C1=C(O)[C@@H]2[C@H]3c4c[nH]c5cccc(c45)C[C@H]3C(C)(C)N2C1=O` [Cyclopiazonic acid], for which the “scaled lipid accumulation score” value (library stock concentration: 14.9 mM) is 0.019.
Turning to `CC(=O)C1=C(O)[C@@H]2[C@H]3c4c[nH]c5cccc(c45)C[C@H]3C(C)(C)N2C1=O` [Cyclopiazonic Acid], under setting [2], the “scaled lipid accumulation score” value is 0.021.
On the same count and under the same terms, as for `BrC1C(Br)C(Br)C(Br)C(Br)C1Br` (stereo unspecified) [1,2,3,4,5,6-Hexabromocyclohexane], the figure is ≤ -0.001.
As for `CC1=C2C[C@H]3[C@@H](CC=C4C[C@@H](O)CC[C@@]43C)[C@@H]2CC[C@]12O[C@@H]1C[C@H](C)CN[C@H]1[C@H]2C` [Cyclopamine], the “scaled lipid accumulation score” value (library stock concentration: 12.1 mM) was 0.19.
For `COC(=O)/C=C/C(=O)N[C@@H]1CC[C@@]2(O)[C@H]3Cc4ccc(O)c5c4[C@@]2(CCN3CC2CC2)[C@H]1O5`, under setting [2], the “scaled lipid accumulation score” value is 0.325.
Regarding `CC1=NCCc2c1[nH]c1cc(O)ccc21.Cl.O.O` [Harmalol hydrochloride dihydrate], the “scaled lipid accumulation score” value is 0.979 (active).
Turning to `COc1ccc2c3c([nH]c2c1)C(C)=NCC3` [Harmaline hydrochloride dihydrate], the “scaled lipid accumulation score” value is 0.371.
In the case of `COc1ccc2c3c([nH]c2c1)C(C)=NCC3` [Harmaline], the “scaled lipid accumulation score” value under setting [2] was 0.389.
In the case of `CC1=NCCc2c1[nH]c1cc(O)ccc21` [Harmalol hydrochloride], under setting [2], the “scaled lipid accumulation score” value is ≤ 0.
With `COC1=C[C@@H]2C3=C([C@@H]2C1=O)[C@@H](NC(C)=O)CCc1cc(OC)c(OC)c(OC)c13` [Lumicolchicine gamma], the “scaled lipid accumulation score” value is ≤ 0.
Turning to `c1ccc(C2CNCc3ccccc32)cc1` (stereo unspecified) [4-Phenyl-1,2,3,4-tetrahydroisoquinoline hydrochloride], the “scaled lipid accumulation score” value under setting [2] was 0.217.
In the case of `Cl.Cl.Fc1ccc(C(OCCN2CCN(CCCc3ccccc3)CC2)c2ccc(F)cc2)cc1` [listing 1 of 2 here], the “scaled lipid accumulation score” value is 0.864 (active).
`Fc1ccc(C(OCCN2CCN(C/C=C/c3ccccc3)CC2)c2ccc(F)cc2)cc1`: the “scaled lipid accumulation score” value under setting [2] is 0.507.
With `Fc1ccc(C(OCCN2CCN(CCCc3ccccc3)CC2)c2ccc(F)cc2)cc1`, under setting [2], the “scaled lipid accumulation score” value is ≤ -0.061.
With `Clc1ccc(C(OCCN2CCCCC2)c2ccccc2)cc1` (stereo unspecified) [Cloperastine hydrochloride], the “scaled lipid accumulation score” value was 0.488. The “scaled lipid accumulation score” value under setting [2] is 0.544.
For the compound `Cl.Cl.Fc1ccc(C(OCCN2CCN(CCCc3ccccc3)CC2)c2ccc(F)cc2)cc1` [listing 2 of 2 here], the “scaled lipid accumulation score” value under setting [2] is 0.942 (active).
Consider `c1ccc(CCCN2CCN(CCOC(c3ccccc3)c3ccccc3)CC2)cc1`, for which, under setting [2], the “scaled lipid accumulation score” value was ≤ -0.07 and 0.566.
